According to PubChem BioAssay (NCI):
This is part of a sample that, as a whole, favours compounds with a hit. Of some 79,000 tested, about 15% had one in any assay. Calls of active or inactive are those of the source. No stated cut-off is given here; in the data, active means growth inhibition above about 70%; inactive means the rest.

Test: NCI Yeast Anticancer Drug Screen. Data for the mlh1 strain (AID 171);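 further: 0% = growth of vehicle-treated control cultures of the same strain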
Conditions: S. cerevisiae mlh1 strain growth inhibition; at 100.0 µM; active compounds read high
Method in brief: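 Compounds are applied to a genetically altered yeast strain, and its growth is compared with that of vehicle-treated cultures to give percent inhibition.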

Row | SMILES | growth inhibition
1 | c1ccc(-c2cc(C3CO3)c3ccccc3n2)cc1 (stereo unspecified) | 99% (active)
2 | S=C1C(=Nc2ccccc2)N(c2ccccc2)/C(=N\c2ccccn2)N1c1ccccc1 | 96% (active)
3 | CCC(OC(C)=O)C1CC(C(C)C)CCC1C (stereo unspecified) | 54% (inactive)
4 | CC(C)=CCc1c2c(c(O)c3c(=O)c(-c4ccc(O)c(O)c4)coc13)C=CC(C)(C)O2 | 86% (active)
5 | O=C(NC(N1CCN(c2cc3c(cc2F)c(=O)c(C(=O)O)cn3C2CC2)CC1)(C(F)(F)F)C(F)(F)F)c1ccccc1 | 39% (inactive)
6 | Fc1cc(F)c(F)c(S)c1F | 98% (active)
7 | COc1ccc2cc3c4cc5c(cc4cc[n+]3cc2c1OC)OCO5 | 97% (active)
8 | CCCCCCCCNCCCCCCCC | 100% (active)
9 | Nc1cc(Cl)ccc1Nc1ccccc1 | 79% (active)
10 | O=C(/C(=C/c1ccc(O)cc1)c1ccccc1)c1ccccc1 | 88% (active)
11 | O=Cc1ccccc1C=O | 84% (active)
12 | C1=CCN([B-](c2ccccc2)[C+]2CCCCC2)C=C1 | 99% (active)
13 | CC/C(=C(\c1ccccc1)c1ccc(OCC[N+](C)(C)C)cc1)c1ccccc1 | 99% (active)
14 | O=S(=O)(c1cccc(C(F)(F)F)c1)N1c2ccccc2-n2cccc2C1c1cccnc1 (stereo unspecified) | 88% (active)
15 | Nc1ccc2c(c1)C(=O)c1c(F)cccc1-2 | 86% (active)
16 | CN(C)/C(=N/C(=S)Nc1ccccc1)SCc1ccccc1 | 20% (inactive)
17 | CCN(CC)C(=S)N/N=C(\C)c1ccccc1O | 99% (active)
18 | CC(C)OC(=O)NNc1cc(Cl)ccc1Cl | 58% (inactive)
19 | CC(C)CCC[C@@H](C)[C@H]1CC[C@H]2[C@@H]3CC[C@H]4C[C@H](N)CC[C@]4(C)[C@H]3CC[C@]12C | -3% (inactive)
20 | O=C1c2ccccc2-c2ccc(N=Cc3ccccc3)cc21 | 79% (active)

Test: NCI Yeast Anticancer Drug Screen. Data for the sgs1 strain (AID 173);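 further: 0% = growth of vehicle-only control cultures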
Conditions: S. cerevisiae sgs1 mutant, at 1.2 µM, active compounds read high
Method in brief: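 Compounds applied to genetically altered yeast; growth compared with vehicle-treated cultures to give % inhibition.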

Row | SMILES | growth inhibition
21 | COc1ccc2nc3cccc([N+](=O)[O-])c3c(NCCNCCN(C)C)c2c1 | -1% (inactive)
22 | Cc1cccc(/C=N/NC(=S)NC2CCCCC2)n1 | -3% (inactive)
23 | COC(=O)C(=O)c1c(-c2ccc(Cl)c(Cl)c2)[nH]c2[nH]n(-c3ccccc3)c(=O)c2c1=O | -1% (inactive)
24 | c1ccc([P+](CCN2Cc3ccccc3C2)(c2ccccc2)c2ccccc2)cc1 | 13% (inactive)
25 | Cc1cc(C)c2[s+]snc2c1 | 4% (inactive)
26 | CC(C)(Br)C(=O)/C=C/c1ccccc1 | 24% (inactive)
27 | Cc1ccc(S(=O)(=O)NC(=O)C2C(=O)CC3(CCCCC3)CC2=O)cc1 | -12% (inactive)
28 | NC(=S)N1N=C2c3ccccc3CC[C@H]2[C@@H]1c1ccc(Cl)cc1 | 22% (inactive)
29 | O=[N+]([O-])/C=C/c1cc2ccc3ccccc3c2[nH]1 | 39% (inactive)
30 | O=C1C(=C2CCCC2)CCC1CN1CCCCC1 (stereo unspecified) | 34% (inactive)
31 | OC(CC(O)(C(F)(F)F)C(F)(F)F)c1ccc(C(O)CC(O)(C(F)(F)F)C(F)(F)F)cc1 (stereo unspecified) | 26% (inactive)
32 | COc1cc2c(cc1OC)[C@@H](Nc1ccc(C#N)cc1)C1COC(=O)[C@@H]1C2c1cc(OC)c(O)c(OC)c1 (stereo partly specified) | -20% (inactive)
33 | O=c1cccccc1[O-].O=c1cccccc1[O-].O=c1cccccc1[O-].[Eu+3] | 2% (inactive)
34 | O=C1c2ccccc2C(=O)c2sc(Nc3ccccc3Cl)nc21 | -6% (inactive)
35 | NC(CCCCCCCCCCCCC(N)C(=O)c1ccccc1)C(=O)c1ccccc1 (stereo unspecified) | -5% (inactive)
36 | CC1=C(C)C(=O)C2=C(OCCO2)C1=O | -22% (inactive)
37 | c1ccc(-c2cc(C3CO3)c3ccccc3n2)cc1 (stereo unspecified) | 0% (inactive)
38 | S=C1C(=Nc2ccccc2)N(c2ccccc2)/C(=N\c2ccccn2)N1c1ccccc1 | -2% (inactive)

Row | SMILES | growth inhibition
39 | CCC(OC(C)=O)C1CC(C(C)C)CCC1C (stereo unspecified) | -1% (inactive)
40 | CC(C)=CCc1c2c(c(O)c3c(=O)c(-c4ccc(O)c(O)c4)coc13)C=CC(C)(C)O2 | -46% (inactive)
41 | O=C(NC(N1CCN(c2cc3c(cc2F)c(=O)c(C(=O)O)cn3C2CC2)CC1)(C(F)(F)F)C(F)(F)F)c1ccccc1 | -3% (inactive)
42 | Fc1cc(F)c(F)c(S)c1F | -34% (inactive)
43 | COc1ccc2cc3c4cc5c(cc4cc[n+]3cc2c1OC)OCO5 | 24% (inactive)
44 | CCCCCCCCNCCCCCCCC | 11% (inactive)
45 | Nc1cc(Cl)ccc1Nc1ccccc1 | -53% (inactive)
46 | O=C(/C(=C/c1ccc(O)cc1)c1ccccc1)c1ccccc1 | -18% (inactive)
47 | O=Cc1ccccc1C=O | -19% (inactive)
48 | C1=CCN([B-](c2ccccc2)[C+]2CCCCC2)C=C1 | -2% (inactive)
49 | CC/C(=C(\c1ccccc1)c1ccc(OCC[N+](C)(C)C)cc1)c1ccccc1 | -7% (inactive)
50 | O=S(=O)(c1cccc(C(F)(F)F)c1)N1c2ccccc2-n2cccc2C1c1cccnc1 (stereo unspecified) | -40% (inactive)
51 | Nc1ccc2c(c1)C(=O)c1c(F)cccc1-2 | -2% (inactive)
52 | CN(C)/C(=N/C(=S)Nc1ccccc1)SCc1ccccc1 | -3% (inactive)
53 | CCN(CC)C(=S)N/N=C(\C)c1ccccc1O | -5% (inactive)
54 | CC(C)OC(=O)NNc1cc(Cl)ccc1Cl | 0% (inactive)
55 | CC(C)CCC[C@@H](C)[C@H]1CC[C@H]2[C@@H]3CC[C@H]4C[C@H](N)CC[C@]4(C)[C@H]3CC[C@]12C | -3% (inactive)
56 | O=C1c2ccccc2-c2ccc(N=Cc3ccccc3)cc21 | -13% (inactive)
